Measurements from article PMC4336329 (PLoS ONE, 2015).
In all, about 310,000 compounds went through this assay and about 14,000 (4.5%) showed an effect of 50% or more. The effect is printed as a negative number. The entries come from a sample that favours strong results as a whole.

target: human ether-à-go-go-related gene (hERG) potassium channel (human, UniProt Q12809); assay: primary screen, population patch clamp on CHO cells stably expressing hERG; higher = less effect of the substance
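Further: peak tail current of the secondary pulse compared with the same well before compound.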

Sequence of human ether-à-go-go-related gene (hERG) potassium channel (Q12809 whole entry, looked up): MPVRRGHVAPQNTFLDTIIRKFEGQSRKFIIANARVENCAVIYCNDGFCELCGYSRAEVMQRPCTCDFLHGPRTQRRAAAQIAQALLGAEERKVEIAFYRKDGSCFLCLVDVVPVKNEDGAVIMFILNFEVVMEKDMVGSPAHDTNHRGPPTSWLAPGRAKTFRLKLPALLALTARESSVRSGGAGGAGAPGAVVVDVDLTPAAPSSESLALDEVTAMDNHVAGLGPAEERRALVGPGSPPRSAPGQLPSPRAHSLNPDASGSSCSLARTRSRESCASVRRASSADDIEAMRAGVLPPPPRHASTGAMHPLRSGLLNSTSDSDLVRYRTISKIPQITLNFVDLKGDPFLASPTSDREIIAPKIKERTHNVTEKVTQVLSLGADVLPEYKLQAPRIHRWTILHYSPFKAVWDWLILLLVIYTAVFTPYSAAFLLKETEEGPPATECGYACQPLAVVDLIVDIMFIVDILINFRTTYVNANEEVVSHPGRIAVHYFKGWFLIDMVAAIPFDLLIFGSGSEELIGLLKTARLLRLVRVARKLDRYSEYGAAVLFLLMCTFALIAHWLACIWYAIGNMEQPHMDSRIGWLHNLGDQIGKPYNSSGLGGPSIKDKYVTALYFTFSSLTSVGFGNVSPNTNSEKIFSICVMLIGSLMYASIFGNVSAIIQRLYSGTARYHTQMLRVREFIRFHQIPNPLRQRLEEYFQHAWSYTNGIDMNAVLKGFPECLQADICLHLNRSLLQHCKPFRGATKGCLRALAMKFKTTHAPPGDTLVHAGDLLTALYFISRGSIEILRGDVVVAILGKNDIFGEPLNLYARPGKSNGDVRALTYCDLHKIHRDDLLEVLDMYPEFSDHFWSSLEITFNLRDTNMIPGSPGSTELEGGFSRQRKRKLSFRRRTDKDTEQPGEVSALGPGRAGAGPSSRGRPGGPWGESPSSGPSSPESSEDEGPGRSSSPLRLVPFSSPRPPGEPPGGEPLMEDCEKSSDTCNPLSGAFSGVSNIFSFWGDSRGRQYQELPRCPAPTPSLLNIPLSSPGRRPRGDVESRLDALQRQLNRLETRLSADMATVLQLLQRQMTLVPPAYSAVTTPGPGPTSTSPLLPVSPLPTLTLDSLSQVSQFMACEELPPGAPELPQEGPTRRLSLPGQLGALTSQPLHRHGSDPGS

Row | Structure (SMILES) | hERG current change (%, negative = inhibition) at 10uM [%]
1 | COc1ccc(N2CCN(C(=O)CCCSc3nc4ccccc4[nH]3)CC2)cc1 | -62.3
2 | CSc1ccccc1NC(=O)COC(=O)Cn1cc(C(F)(F)F)ccc1=O | 4.23
3 | COc1cccc(-n2c(=S)sc3c(=O)n(-c4ccccc4C)c(SCC(=O)O)nc32)c1 | 16.5
4 | Cc1cc(C)c2nc(N3CCC(C(=O)NCCCN4CCCCC4)CC3)sc2c1 | -37.2
5 | COCCn1c(SCC(=O)Nc2ccc(Cl)cn2)nc2ccccc21 | -32.1
6 | Cn1c(CCN2CCOCC2)nc2cc(NS(=O)(=O)c3ccccc3)ccc21 | -1.84
7 | COc1ccc(/C=N/NC(=O)c2cccnc2)cc1CN1CCc2ccccc2C1 | -17.9
8 | O=C(COC(=O)C1=COCCO1)Nc1cccc(S(=O)(=O)N2CCOCC2)c1 | 10.8
9 | CCOCCn1c(=O)c2c(nc3n2CC(C)CN3CCc2ccccc2)n(C)c1=O (stereo not drawn) | -71.5
10 | CCCN1C2CCCC1CC(NC(=S)Nc1cc(C)ccc1C)C2 (stereo not drawn) | 11.6
11 | O=C(C[n+]1cc2ccccc2c2ccccc21)c1ccccc1.[Br-] | -73.8
12 | CCOCCCn1c(SCC(=O)N2CCOCC2)nc2ccccc2c1=O | -36
13 | COc1ccc(NC(=O)COC(=O)c2n[nH]c3ccccc23)c(OC)c1 | -4.2
14 | CCOC(=O)[C@@H]1[C@H]2COc3ccc(Br)cc3[C@H]2N2C(=O)N(c3ccc(C)cc3)C(=O)[C@]12C | -4.14
15 | Cc1ccc(C(=O)COC(=O)c2ccccc2NC(=O)c2ccccc2)cc1[N+](=O)[O-] | 4.55
16 | O=C(O)Cc1nc2nc3c(c(=O)n2[nH]1)CCCC3 | 16.3
17 | CS(=O)(=O)c1nc(S(=O)(=O)c2ccc(Cl)cc2)c(N2CCC3(CC2)OCCO3)s1 | -59.3
18 | CCCN(CCC)CCCNC(=O)c1cc2cc3ccc(OC)cc3nc2o1 | -52.8
19 | CN1CCc2c(sc(NC(=O)CS(=O)(=O)c3ccc(F)cc3)c2C(N)=O)C1.Cl | -58.8
20 | O=C(c1ccc(OC2CCN(CCCc3ccccc3)CC2)cc1)N1CCCC1 | -69.8
21 | C[C@@H](C(=O)O)[C@@H]1C[C@@]1(C)[C@@H](NC(=O)OCc1ccccc1)c1ccccc1 | 16.8
22 | CN(C1CCCCC1)S(=O)(=O)c1cccc(C(=O)OCC(=O)NC2CCCc3ccccc32)c1 (stereo not drawn) | -13.9
23 | O=C1CC(N2CCN(C/C=C/c3ccccc3)CC2)C(=O)N1Cc1ccc(N2CCCC2=O)cc1 (stereo not drawn) | -46.7

Row | Structure (SMILES) | hERG current change (%, negative = inhibition) at 10uM [%]
24 | COc1ccc(N/C(C)=C2/C(=O)C(=O)N(CCO)C2c2ccc(Br)cc2)cc1 (stereo not drawn) | -49
25 | Cc1ccc2cccc(S(=O)(=O)N3CCN(c4cccc(Cl)c4)CC3)c2n1 | -2.91
26 | COc1cc2cc(CN(CCc3ccccc3C)C(=S)NCCCN3CCOCC3)c(=O)[nH]c2cc1OC | -38.4
27 | O=C(NCc1ccccc1)C1CCCN(S(=O)(=O)c2ccc(Br)cc2)C1 (stereo not drawn) | 23.4
28 | COc1ccc(C(=O)C2CCCN(C3CSCCSC3)C2)c(C)c1 (stereo not drawn) | -13
29 | COc1ccccc1CNC(=O)c1c(O)c2cc(OC)c(OC)cc2[nH]c1=O | 6.86
30 | C=CCN1C(=O)C(O)(CC(=O)c2ccc(OC)cc2OC)c2cc(Br)ccc21 (stereo not drawn) | -3.68
31 | Cl.NCCOc1ccccc1OCCN | 22.1
32 | CCc1nn(CC(=O)NCCC2=CCCCC2)c(=O)c2cc3cc(F)ccc3n12 | 15.7
33 | COc1ccc(C)cc1NC(=O)CN1CCN(c2ccccc2F)CC1 | -10.3
34 | Cc1cccc(CCN2C(N(C)C)=NC[C@@H]2C)c1 | -7.74
35 | CCCCOc1ccc(C(=O)N(CC)CC(=O)NCc2cccs2)cc1 | -19.1
36 | N/C(=N\O)c1ccc(Oc2ccccc2Cl)c([N+](=O)[O-])c1 | -9.72
37 | CS(=O)(=O)c1nc(S(=O)(=O)c2ccc(Cl)cc2)c(N2CCC(C(N)=O)CC2)s1 | -61.8
38 | O=C(CN1CCN(Cc2ccc(F)cc2)CC1)Nc1nc2ccccc2s1 | -69.3
39 | C/C(Cl)=C/Cn1c(SC(C)C)nc2c1c(=O)[nH]c(=O)n2C | -6.63
40 | COc1ccc(C(=O)C[n+]2cccc(C)c2C)cc1[N+](=O)[O-].[Br-] | -13.2
41 | COc1ccc(C2(CNS(=O)(=O)c3ccccc3)CCOCC2)cc1 | -4.62
42 | O=C1CN(c2nc(-c3ccccc3)c3cc(Cl)ccc3n2)c2ccccc2N1 | 13.1
43 | Fc1ccc(N2CCN(c3nc(-c4ccco4)cc(C(F)(F)F)n3)CC2)cc1 | 15.2
44 | CCc1cc2c3c(c1)C1(C(=O)N3C(C)(C)CC2C)C(C#N)=C(N)N2C(=C1C#N)Nc1ccccc12 (stereo not drawn) | -1.49
45 | O=C(c1ccco1)N1CCN(C(=O)C2CC(c3ccc(F)cc3)=NO2)CC1 (stereo not drawn) | -72.5
